From PubChem
CRFR2-BP ag: CRF-BP/CRF-R2 complex agonism. HEK293 CRF-R2/CRF-BP, calcium dye fluorescence (FLIPR); percent of saturating CRF peptide response. activation, % at 13.2 µM. 350,000 compounds, 0.46% hits;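 active means activation of at least 50%, plus an integration ratio under a set limit after plate pattern correction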;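 further: plate controls were neutral control wells without compound for no effect and CRF at EC100 for full effect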
cardiac RTF act: increases calcium sensitivity of human cardiac regulated thin filaments; P19429+P45379; IANBD-labeled TnC RTF fluorescence at EC20 calcium; 0% EC20 calcium, 100% full calcium; activation, % at 7.2 µM; 340,000 compounds, 0.24% hits; AID 493008;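 active means activation above the mean over all tested compounds plus 3 SD, cut at about 30% in these data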;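 further: rise in fluorescence read as greater calcium sensitivity of cardiac thin filaments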
Cardiac RTF inh: cardiac RTF calcium desensitization; IANBD-labeled cardiac RTF, Ca2+ fluorescence; inhibition, % at 7.15 µM; 340,000 compounds, 0.12% hits; AID 493244;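 active means inhibition above the mean inhibition of all tested compounds plus 3 SD, cut at about 17% in these data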;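 further: assay run at fixed EC70 calcium of 1.6 mM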
CRFR2-BP antag: blocks CRF-induced signaling of the CRF-BP/CRF-R2 complex; HEK293 CRF-R2/CRF-BP, CRF-induced calcium fluorescence; inhibition, % at 11.8 µM; 350,000 compounds, 0.59% hits; AID 588475;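 active means inhibition of the ligand-induced calcium signal above about 50% at the single tested concentration, limit read from the data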
The depositor's hits bear a star; i = inactive; . = no result given. Compounds with a hit are over-represented: about 1.3% of the library has one in this group of screens.

SMILES	CRFR2-BP ag	cardiac RTF act	Cardiac RTF inh	CRFR2-BP antag
Cc1cc(C)n(Cc2ccc(C(=O)O)cc2)n1	-1	-1	0	-2
O=C1C=C(c2ccccc2)C(=O)N1Nc1ccccc1	7	0	-17	-76
CCCCc1c(O)c2cccc3c2n(c1=O)CCC3	0	.	.	9
COc1ccccc1OCC(O)CO (stereo not given)	-1	8	1	16
Cc1nnc(C)n1/N=C/c1cccs1	1	0	-2	55*
CCCCC(CC)CO (stereo not given)	-3	4	-4	14
O=C(NCCc1cn[nH]c1)C1CCC(=O)N(CCc2cccc(F)c2)C1 (stereo not given)	-1	-5	-5	104*
CCC(C)(C(=O)NC1CCCCC1)N(CC1CCCO1)C(=O)Cc1cccs1 (stereo not given)	1	6	-1	0
CC(NCCCSc1ccccc1)C(O)c1ccc(O)cc1 (stereo not given)	-1	.	.	-33
COc1ccc(/C=N/NC(=O)c2ccccc2NC(=O)c2ccco2)c(OC)c1	-3	0	0	111*
Cn1c2ccccc2c(=O)c2ccc(C#CC3(O)CCCCC3)cc21	1	-5	5	6
COCCn1c(-c2ccccc2)csc1=Nc1cccnc1	0	.	.	92*
Cc1ccccc1-n1c(CSC(=N)N)nc2ccccc2c1=O	0	-1	-6	52*
CCN(CC(=O)Nc1c(F)cccc1F)C(=O)C1Cc2ccccc2CN1S(=O)(=O)CC (stereo not given)	-1	-7	-3	5
CC1CCCC(C)N1c1ccc(S(=O)(=O)N2CCOCC2)cc1Cl (stereo not given)	0	-8	1	-7
Cn1c(=O)c2[nH]c(-c3ccccc3Cl)c(O)c2n(C)c1=O	55*	12	-17	-14
Cc1ccc(Cn2c(SCC(=O)NCC3CCCO3)nc3ccsc3c2=O)cc1 (stereo not given)	2	1	-11	54*
Cc1onc(-c2ccccc2)c1C(=O)NNC(=S)NC(=O)c1ccc(Cl)cc1Cl	217*	2	0	-137
Cc1ccc(-c2c[n+](CC(=O)Nc3nc(-c4ccc(F)cc4)cs3)c3n2CCC3)cc1	-1	-3	1	63*
CCc1ccc(OCC(=O)c2c(O)c3ccccc3oc2=O)cc1	-4	3	0	12
CC(=O)c1ccc(NC(=O)C(C)OC(=O)/C=C/c2ccco2)cc1 (stereo not given)	0	2	3	-3
CCOc1ccc(-n2c(SCC(=O)NCc3ccco3)nc3c([nH]c4ccccc43)c2=O)cc1	0	3	0	78*
COc1cccc2c1C(=O)c1c(O)c3c(c(O)c1C2=O)C[C@@](O)(C(C)=O)C[C@@H]3O[C@H]1C[C@H](N)[C@H](O)[C@H](C)O1	83*	291*	-334	-92
CC(=O)N(Cc1c(C)nn(-c2ccccc2)c1Cl)c1ccc(Cl)cc1	-1	0	-5	32
Cc1c(-n2c(SCC(=O)C(C)(C)C)nc3ccccc3c2=O)c(=O)n(-c2ccccc2)n1C	4	1	-1	-17
SMILES	CRFR2-BP ag	cardiac RTF act	Cardiac RTF inh	CRFR2-BP antag
Cc1cccc(NC(=S)NC(=O)Cc2ccccc2)c1C	71*	-8	-2	-27
CCc1ccc(OCCOCC(O)CN(CCO)CCO)cc1 (stereo not given)	-2	0	7	37
Nc1ccc(S(=O)(=O)Nc2nc3ccccc3o2)cc1	0	-3	-5	-12
COCCn1c(SCC(=O)c2ccc3c(c2)OCCO3)nnc1-c1ccco1	0	-1	1	98*
CN(C)c1ccc(C=Cc2cnccn2)cc1	13	-1	0	-33
CC(Oc1ccc(Br)cc1)C(=O)Nc1ccc(S(=O)(=O)NC2=NCCCCC2)cc1 (stereo not given)	81*	7	1	-79
N#Cc1ccc(NC(=O)COC(=O)CSc2nnc(-c3ccc(Cl)cc3)o2)cc1	4	5	-16	52*
CC1=CC(C)C(C(=O)O)C(C(=O)N2CCN(C)CC2)C1 (stereo not given)	0	-5	-6	-8
O=C1c2cccc3c(O)ccc(c23)C(=O)N1c1ccc(Cl)cc1	202	532*	i	-140
O=S(=O)(Nc1nc(-c2sccc2Cl)cs1)c1cc(Cl)ccc1Cl	-1	-15	5	59*
Cc1ccc(S(=O)(=O)N[C@H](C(=O)Oc2ccc3c(C(F)(F)F)cc(=O)oc3c2)c2ccccc2)cc1	69*	3	-13	-20
O=C(O)c1cc(-c2ccccc2)nc(-c2ccccc2)c1	-1	-1	-3	54*
O=C(Cn1nnc(-c2ccccc2)n1)NCC(=O)Nc1ccc(F)c(F)c1F	-1	2	-6	-1
CCOc1ccc(NC(=O)N2CCC(NC(=O)C(Cc3ccccc3OC)NC(C)=O)CC2)cc1 (stereo not given)	0	-5	0	10
O=C(O)CN1C(c2ccccc2O)Nc2ccc(Br)cc2C1c1ccccc1 (stereo not given)	-2	.	.	63*
COc1ccc(NC(=O)CSCC(=O)N(C)Cc2ccc3c(c2)OCCO3)cc1	-2	-3	-7	-11
O=C(NNC(=S)NC(=O)C12CC3CC(CC(C3)C1)C2)c1ccncc1	139*	-2	-7	-84
COc1ccc(N(CC(=O)NN=C2CCCC2)S(=O)(=O)c2ccccc2)cc1Cl	80*	3	-21	-100
CCC/C(=N\NC(=O)C1CC1)c1ccccc1	-2	.	.	65*
Cc1cccc(C(C)C)c1-n1nnnc1-c1ccccc1	-5	8	3	54*
Cc1[nH]n(-c2ccccc2)c(=O)c1/C=N/N1C(=O)c2cccc3cccc(c23)C1=O	62*	1	-2	22
O=C(COC(=O)c1cc(Br)ccc1O)NC1CCCCCC1	-1	2	-2	8
CCCSc1cc(NCCOC(=O)CCC)c([N+](=O)[O-])c2nonc12	-3	5	1	34
COc1ccc(S(=O)(=O)Nc2ccc(N3CCOCC3)cc2)cc1	0	12	-11	-14
CCN(CC)c1ccc(-c2sc(Nc3ccccc3)n[n+]2-c2ccc(F)cc2)cc1	7	31*	-25	-19
SMILES	CRFR2-BP ag	cardiac RTF act	Cardiac RTF inh	CRFR2-BP antag
Cc1c(O)ccc2c(CC(=O)N[C@@H](Cc3ccccc3)C(=O)O)cc(=O)oc12	2	-4	-9	-3
CC(Oc1ccc(F)cc1)C(=O)Nc1ccc(S(=O)(=O)NC2=NCCCCC2)cc1 (stereo not given)	27	5	-8	-18
COc1ccc2c(c1OC)C(=O)N1c3ccccc3COC21 (stereo not given)	-2	-1	8	67*
CN(C)c1ccc(/C=C/C(=O)c2ccc(O)cc2)cc1	156*	72*	-119	-112
COc1ccc(N2CCN(CCCNC(=O)CN3CCN(Cc4ccccc4C)C3=O)CC2)cc1	6	8	-1	56*
CCOc1ccc(NC(=O)c2ccc3c(c2)C(=O)N(Cc2ccncc2)C3=O)cc1	3	0	-2	2
